The values below come from PubChem BioAssay AID1851 (National Center for Advancing Translational Sciences (NCATS), 2009).

Among all 16,000 compounds or so, about 2,600 (16%) were called active. Not shown: some 20% with an inconclusive outcome. The list comes from a sample in which actives are over-represented; it also holds similar structures and randomly drawn compounds. A number with no mark means an inactive call. The call rests on the fitted dose curve; in most records, active means well fitted curve in the direction sought with a large enough effect; inconclusive means small, poorly fitted or top-dose-only effect, or effect the other way; inactive means no such curve, though single readings can be large or run the other way.
On the % scale 0 is the no-effect control and ±100 the full control effect.

This assay deals with Cytochrome P450 2D6 (Homo sapiens) (UniProt P10635). Nature of the assay: Cytochrome panel assay with activity outcomes. The note with it: recombinant CYP, pro-luciferin dealkylation, luminescence, p450-cyp2d6; series mostly up to 57.1 µM; activity, negative = inhibition: at the top concentration.
Cytochrome P450 2D6 (Homo sapiens), sequence (P10635 whole entry, looked up): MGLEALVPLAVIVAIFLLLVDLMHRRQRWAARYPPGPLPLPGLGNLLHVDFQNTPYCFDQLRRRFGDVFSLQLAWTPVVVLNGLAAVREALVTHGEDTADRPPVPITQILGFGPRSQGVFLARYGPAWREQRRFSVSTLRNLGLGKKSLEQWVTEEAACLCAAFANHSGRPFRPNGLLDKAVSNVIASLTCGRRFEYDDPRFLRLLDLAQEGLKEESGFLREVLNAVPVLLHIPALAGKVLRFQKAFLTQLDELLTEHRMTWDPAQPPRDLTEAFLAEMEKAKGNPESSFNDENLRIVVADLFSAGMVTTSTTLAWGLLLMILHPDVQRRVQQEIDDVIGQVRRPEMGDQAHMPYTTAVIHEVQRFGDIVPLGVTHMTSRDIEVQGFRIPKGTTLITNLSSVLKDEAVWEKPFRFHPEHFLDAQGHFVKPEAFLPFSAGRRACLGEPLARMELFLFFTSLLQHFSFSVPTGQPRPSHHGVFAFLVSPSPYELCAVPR
With `CN1CC[C@@]2(CCCN(C(=O)Oc3ccccc3)C2)C1`, the “activity, negative = inhibition” value is -12.1%.
On the same count and under the same terms, next, `Nc1ccc(S(=O)(=O)c2ccc(NCN3C(=O)NC(=O)C(=O)C3=O)cc2)cc1`: 4.3% [at 11.4 µM].
With `C[C@@H]1[C@H]2C=C[C@@H]1[C@@H](c1c3ccc(=O)c(O)c-3oc3c(O)c(O)ccc13)[C@@H]2C(=O)O`, the activity, negative = inhibition was 2.68% [at 11.4 µM].
For the compound `O=[N+]([O-])c1cc(-c2ccc([As](=O)(O)O)cc2)ccc1[As](=O)(O)O`, the “activity, negative = inhibition” value was 14% [at 11.4 µM].
On to `CCCN1CCC[C@H](c2cccc(C#N)c2)C1`, for which the concentration at half-maximal activity (AC50) is 31.6 µM (active).
Take `COc1ccc2c(c1)CCC1[C@@H]2CCC2(C)[C@@H](NCCCCCCN3C(=O)C=CC3=O)CC[C@@H]12` (stereo partly specified): the AC50 is 10 µM (active).
As to `N[C@@]1(C(=O)O)CC[C@H](C(=O)O)C1`, the AC50 entry is “inactive”.
With `O=C1c2cc([N+](=O)[O-])ccc2-c2ccc3c4ccc5c6c(ccc(c7ccc1c2c73)c64)C(=O)c1cc([N+](=O)[O-])ccc1-5`, the activity, negative = inhibition is -6.4% [at 11.4 µM].
Take `COc1ccc(C(=O)O[C@H]2CC[C@@]3(C)[C@H]4CC[C@H]5[C@]3(C[C@]3(O)[C@H]6CN7C[C@H](C)CC[C@H]7[C@](C)(O)[C@]6(O)[C@H](O)C[C@]53O)O[C@]24O)cc1OC`: the activity, negative = inhibition was 13.4% [at 11.4 µM].
Take `O=C(CCN1CC2CCC(CC2)C1)c1cccs1`: the AC50 (in general, the concentration at which the activity in the assay is half-maximal) was 2 µM (active).
Take `Cn1c(=O)c2[nH]cnc2n(C)c1=O.[CH2-][C@H](Cc1cccc2cc(C(=O)O)c(=O)oc12)OC.[Hg].[OH-]`: the activity, negative = inhibition is 10.9% [at 11.4 µM].
Take `COc1ccc2c(c1OC)CN1CCc3cc4c(cc3[C@H]1C2)OCO4`: the AC50 is 0.0631 µM (active).
Turning to `C[C@H]1CCCC=CC2C[C@H](O)C[C@@H]2[C@H](O)/C=C\C(=O)O1` (stereo partly specified), the “activity, negative = inhibition” value was 9.19%.
`Cc1cccc(N2C(=O)NC(=O)/C(=C\c3cnn(-c4ccccc4)c3)C2=O)c1`: the “activity, negative = inhibition” value is 2.27%.
Regarding `N[C@H](Cc1c[nH]c2ccccc12)P(=O)(O)O`, the “activity, negative = inhibition” value is -0.254% [at 11.4 µM].
For the compound `CCOC(=O)N(c1ccccc1)P1(=S)OCCO1`, the “activity, negative = inhibition” value is 4.06%.
For the compound `CCCn1c(C)c(C(=O)c2cccc3ccccc23)c2ccccc21`, the “activity, negative = inhibition” value was -2.05%.
Turning to `O=C(c1cc(=O)[nH]c2ccc(Br)cc12)N1CCC2(CC1)OCCO2`, the “activity, negative = inhibition” value was 1.7%.
Regarding `c1ccc2c(c1)OC[C@@H](C1=NCCN1)O2`, the concentration at half-maximal activity (AC50) is 0.631 µM (active).
Regarding `Cc1ncsc1CCCl`, the AC50 was 12.6 µM (active).
Take `N=C(N)SCc1ccc(Cl)c2ccccc12` (tested in a mixture with another compound): the half-maximal activity concentration (AC50) is 3.16 µM (active).
In the case of `NC(=O)c1ccc(C(=O)Nc2ccc([As](=O)(O)O)cc2)cc1`, the activity, negative = inhibition was -0.507% [at 11.4 µM].
Regarding `COC(=O)[C@H]1C(=O)c2ccccc2O[C@@](C(=O)OC)(c2ccccc2)[C@@H]1c1ccccc1`, the activity, negative = inhibition is 11.5% [at 11.4 µM].
Turning to `CC[C@]1(OC(=O)CN)C(=O)OCc2c1cc1n(c2=O)Cc2cc3ccccc3nc2-1`, the “activity, negative = inhibition” value is -0.998% [at 11.4 µM].
As to `CCOC(=O)[C@@H]1[C@@H]2c3ccccc3-c3ccccc3[C@H]2C[C@H]1O`, the “activity, negative = inhibition” value is -5.13% [at 11.4 µM].
As for `O=c1cc(-c2ccc(O)cc2)oc2c([C@H]3O[C@@H](CO)[C@@H](O)[C@@H](O)[C@@H]3O)c(O)cc(O)c12`, the activity, negative = inhibition was -1.71% [at 25.6 µM].
On the same count and under the same terms, as for `C[C@@]12CC[C@H]3[C@@H](CC=C4C[C@H](OS(=O)(=O)O)CC[C@]43C)[C@H]1CCC2=O`, the figure is 9.55%; as for `Nc1nc(N)c(Cn2ccnc2)c(=O)[nH]1`, -11.4% [at 11.4 µM]; as for `CN1CCN(c2ncc3ncc(=O)n(C)c3n2)CC1`, 10.1%.
As for `C/C(=C\C=C/[C@@H](C)C(=O)O)[C@H]1CN[C@H](C(=O)O)[C@@H]1CC(=O)O`, the “activity, negative = inhibition” value was 3.09%.
Take `CC(NCc1ccc(Cl)cc1)C(O)c1ccccc1` (stereo unspecified): the AC50 was 0.0708 µM (active).
Regarding `CCNC(=O)[C@@H]1O[C@@H](n2cnc3c(N)ncnc32)[C@@H](O)[C@H]1O`, the “activity, negative = inhibition” value is -3.38%.
Regarding `C[C@@]12C(=O)OC(=O)[C@@]1(C)[C@H]1CC[C@@H]2O1`, the “activity, negative = inhibition” value is -0.0372%.
For `CC(C)[C@]1(O)[C@@H](OC(=O)c2ccc[nH]2)[C@]2(O)[C@@]3(C)C[C@@]4(O)O[C@@]5([C@H](O)[C@@H](C)CC[C@]35O)[C@]2(O)[C@]41C`, the activity, negative = inhibition is 9.77% [at 11.4 µM].
Regarding `CCCCN1C(=O)C(C2c3ccccc3C(=O)N2Cc2ccccc2)C(=O)NC1=S` (stereo unspecified), the “activity, negative = inhibition” value was 3.38%.
Consider `c1ccc(CCN2CCOCC2)nc1`, for which the activity, negative = inhibition is 13.9% [at 11.4 µM].
As to `C[C@@H]1O[C@H](O[C@@H]2CC[C@@]3(C=O)[C@H]4CC[C@@]5(C)[C@@H](C6=CC(=O)OC6)CC[C@@]5(O)[C@@H]4CC[C@]3(O)C2)C[C@H](O)[C@@H]1O`, the “activity, negative = inhibition” value was 5.25% [at 25.6 µM].
With `NC(=O)CN1C[C@@H](O)CC1=O`, the “activity, negative = inhibition” value is 1.68%.
In the case of `CCC12C=CCN3CCC4(c5cc(Br)c(OC)cc5N(C)C4C(O)(C(=O)OC)C1OC(C)=O)C32` (stereo unspecified), the AC50 was 2.51 µM (active).
Turning to `Cc1oc(-c2ccccc2F)nc1CS(=O)CC(=O)N1CCC2(CC1)OCCO2` (stereo unspecified), the “activity, negative = inhibition” value is 7.67%.
With `c1ccc2c(c1)Sc1ccccc1N2C[C@H]1CN2CCC1CC2`, the AC50 was 0.398 µM (active).
Same read-out and setting: next, `c1ccc(CN2CCC3(CCc4ccccc43)CC2)cc1`: 0.00631 µM (active).
In the case of `CC[N+](C)(C)c1cccc(O)c1`, the “activity, negative = inhibition” value was 10.6%.
For the compound `O=c1[nH]c(=O)n(CCc2ccc(F)cc2)c(O)c1C=NCCCN1CCOCC1`, the “activity, negative = inhibition” value is -11.6%.
On to `NC[C@H](CC(=O)O)c1ccc(Cl)cc1`, for which the AC50 is 0.794 µM (active).
As to `N[C@H](Cn1ccc(=O)[nH]c1=O)C(=O)O`, the AC50 was 3.98 µM (active).
